Results: PubChem BioAssay AID1570 (National Center for Advancing Translational Sciences (NCATS), 2009)
Inconclusive results are not listed. Activity calls are given as the source filed them. The call rests on the fitted dose curve; in most records, active means well fitted inhibition curve with a large enough effect; inconclusive means small, poorly fitted or top-dose-only effect, or effect the other way; inactive means flat fitted curve, though single readings scatter.

Target: Thyroid hormone receptor beta (Homo sapiens) (UniProt P10828)
Sequence (P10828 whole entry, looked up): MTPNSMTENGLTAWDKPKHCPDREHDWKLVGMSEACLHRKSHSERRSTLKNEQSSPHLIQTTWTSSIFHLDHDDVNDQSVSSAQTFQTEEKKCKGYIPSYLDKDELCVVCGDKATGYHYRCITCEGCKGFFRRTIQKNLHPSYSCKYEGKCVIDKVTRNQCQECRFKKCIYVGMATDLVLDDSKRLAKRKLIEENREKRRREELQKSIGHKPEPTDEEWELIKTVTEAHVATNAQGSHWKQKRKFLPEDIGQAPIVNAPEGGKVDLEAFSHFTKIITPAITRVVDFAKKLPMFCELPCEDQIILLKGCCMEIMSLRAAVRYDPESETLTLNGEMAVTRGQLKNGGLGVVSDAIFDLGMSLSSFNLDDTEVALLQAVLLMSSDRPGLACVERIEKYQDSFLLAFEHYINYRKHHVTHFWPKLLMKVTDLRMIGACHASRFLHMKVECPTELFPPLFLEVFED
Test: Concentration Response Confirmation Assay for Inhibitors of the Interaction of Thyroid Hormone Receptor and Steroid Receptor Coregulator 2, Fluorescein Fluoroprobe
Conditions: TRbeta LBD / fluorescein-SRC2 peptide, fluorescence polarization, 5 h; series mostly up to 92.2 µM; activity, negative = inhibition: at the top concentration
Description: NIH Molecular Libraries Probe Production Network [MLPCN] NIH Chemical Genomics Center [NCGC] MLPCN Grant: DK058080 Assay Provider: R. Kip Guy, St. Jude Children's Research Hospital NCGC Assay Overview: Thyroid receptor (TR) regulates many homeostatic processes including basal metabolism, cardiovascular function, body weight, and lipid trafficking. TR modulators are potential therapeutics for obesity and hyperlipidemias but current thyroid analogs have undesirable side effects, particularly cardiac stimulation. To identify inhibitors that specifically prevent the interaction of TR with the steroid receptor coregulator 2 (SRC2), a fluorescence polarization assay was screened (Arnold et al., 2006). This assay detects interaction of the ligand-binding domain of human TRbeta with a fluorescein labeled SRC2 peptide, corresponding to a 20 amino acid region of the nuclear receptor interaction domain. Small molecule inhibitors that block the interaction of TR and SRC2 are detected by a decrease in fluorescence polarization. This assay is a confirmation assay for AID 1469. Arnold, L. A.; Estebanez-Perpina, E.; Togashi, M.; Shelat, A.; Ocasio, C. A.; McReynolds, A. C.; Nguyen, P.; Baxter, J. D.; Fletterick, R. J.; Webb, P.; Guy, R. K. A high-throughput screening method to identify small molecule inhibitors of thyroid hormone receptor coactivator binding. Sci STKE 2006, p 13.
NCGC Assay Protocol Summary: Five uL/well 0.6 uM TRbeta and 20 nM SRC2 Fluorescein in protein buffer (20mM Tris hydrochloride, 100mM NaCl, 10% glycerol, 1mM EDTA, 0.01% NP-40, 1mM DTT, 1uM T3 and 5% DMSO) was dispensed into black solid 1536-well plates (Grenier) using a solenoid-based dispenser. Following transfer of 23 nL compound or DMSO vehicle by a pin tool, the plates were centrifuged 15 s at 1000 RPM and incubated 5 hr at ambient temperature. The plates were read by an Envision (Perkin Elmer) to detect fluorescence polarization of SRC2 Fluorescein (480 nm excitation and 535 nm emission). Data were normalized to unbound (all components except TRbeta) and bound SRC2 Fluorescein controls. In this assay, we provide % activity data for each concentration as well as potencies for the active compounds. Keywords: NIH Roadmap, MLPCN, MLI, MLSMR, qHTS, NCGC, qHTS, thyroid hormone receptor, steroid receptor coactivator, fluorescence polarization

Row | SMILES | activity, negative = inhibition | Potency
1 | C=CCSc1nnc2n(-c3ccccc3OC)c(=O)c3c4c(sc3n12)CCC4 | 3.76% [at 46.3 µM] (inactive) | –
2 | Cc1ccc(-c2nc(S(=O)(=O)c3ccc(F)cc3)c(SCC(=O)NCC3CCCO3)o2)cc1 (centres undefined) | -8.38% [at 46.3 µM] (inactive) | –
3 | O=C(O)/C=C/C(=O)Nc1ccc(SC(F)(F)C(F)(F)C(F)(F)F)cc1 | – | 4.47 µM (active)
4 | COc1cc(NC(C)CCCN)c2ncccc2c1 (centres undefined) | -6.93% [at 184 µM] (inactive) | –
5 | Cc1nc2ccccc2n2c(O)c(CC(=O)O)cc12 | – | 8.91 µM (active)
6 | Cc1nnc(SCC(=O)Nc2ccc(N(C)C)cc2)[nH]c1=O | 6.74% [at 184 µM] (inactive) | –
7 | CC(=O)c1cccc(NC(=O)COC(=O)c2ccc(S(C)(=O)=O)c([N+](=O)[O-])c2)c1 | -8.61% [at 11.6 µM] (inactive) | –
8 | Cc1ccc(OC(=S)Nc2ccc(O)cc2)cc1 | 4.07% (inactive) | –
9 | Oc1ccc2ccccc2c1/C=N/c1nc2c(s1)CCCC2 | – | 31.6 µM (active)
